Data published in PubChem BioAssay AID1159580 (chemical genetic matrix, 2015).
Where “and” joins values, the source holds several entries; their conditions need not be identical. Equal entries are not always repeated. The whole screen tested about 5,500 compounds, of which about 2,000 (36%) were called active. Inconclusive results (about 18%) are left out. Rule as the data show it: active = normalized growth mostly below about 0.91 (no sharp cut-off); inconclusive = no clear call, values can overlap the other calls; inactive = mostly above about 0.92. This is one part of the list.

Assay: chemical genetic growth profiling, strain panel (AID 1159580);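 also: tested at 20 µM; growth read once vehicle control cultures reached saturation at 30 °C; 1 = growth at the plate median or of vehicle wells; lower values mean less growth of the strain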
Conditions: S. cerevisiae deletion strains, growth OD

Measured: normalized growth

Cc1cccc(C)c1NC1=NCCCS1
inactive: locus YAL013W, strain DEP1, active compounds read low 0.999 | locus YAL021C, strain ccr4, active compounds read low 1.03 | locus YAL026C, strain drs2, active compounds read low 0.986 | locus YAL030W, strain snc1, active compounds read low 1 | locus YAL040C, strain CLN3, active compounds read low 0.978 | locus YBL061C, strain skt5, active compounds read low 1 | locus YBR009C, strain hhf1, active compounds read low 1.02 | locus YBR021W, strain FUR4, active compounds read low 0.99 | locus YBR023C, strain chs3, active compounds read low 1.02 | locus YBR171W, strain sec66, active compounds read low 1.02 | locus YBR229C, strain ROT2, active compounds read low 1 | locus YBR231C, strain swc5, active compounds read low 0.997 | locus YBR279W, strain paf1, active compounds read low 1 | locus YCL011C, strain gbp2, active compounds read low 1.02 | locus YCL016C, strain dcc1, active compounds read low 1 | locus YCL029C, strain bik1, active compounds read low 0.974 | locus YCL061C, strain MRC1 (second series), active compounds read low 1.01 | locus YCL061C, strain MRC1, active compounds read low 1 | locus YCL069W, strain vba3, active compounds read low 1 | locus YCR088W, strain abp1, active compounds read low 1 | locus YDL005C, strain med2, active compounds read low 0.995 | locus YDL035C, strain GPR1, active compounds read low 0.979 | locus YDL040C, strain nat1, active compounds read low 1 | locus YDL074C, strain BRE1, active compounds read low 1.03 | locus YDL101C, strain DUN1, active compounds read low 1 | locus YDL134C, strain PPH21, active compounds read low 0.982 | locus YDL185W, strain tfp1, active compounds read low 0.947 | locus YDL192W, strain arf1, active compounds read low 0.987 | locus YDR001C, strain nth1, active compounds read low 1.01 | locus YDR069C, strain doa4, active compounds read low 1.02 | locus YDR101C, strain arx1, active compounds read low 0.995 | locus YDR137W, strain rgp1, active compounds read low 1 | locus YDR150W, strain NUM1, active compounds read low 0.996 and 1.01 | locus YDR159W, strain sac3, active compounds read low 0.991 | locus YDR162C, strain NBP2, active compounds read low 0.97 | locus YDR195W, strain ref2 0.977 | locus YDR297W, strain sur2, active compounds read low 1.01 | locus YDR318W, strain mcm21, active compounds read low 0.972 | locus YDR334W, strain swr1, active compounds read low 1.01 | locus YDR335W, strain msn5, active compounds read low 1.01 | locus YDR363W, strain ESC2, active compounds read low 1.02 | locus YDR388W, active compounds read low 0.994 | locus YDR392W, strain spt3, active compounds read low 1.01 | locus YDR502C, strain sam2, active compounds read low 0.991 | locus YEL003W, strain gim4, active compounds read low 1.01 | locus YEL037C, strain rad23, active compounds read low 1.01 | locus YEL061C, strain CIN8 (second series), active compounds read low 1.01 | locus YEL061C, strain CIN8, active compounds read low 1 | locus YER002W, strain NOP16, active compounds read low 1.01 | locus YER015W, strain faa2, active compounds read low 1.01 | locus YER016W, strain bim1, active compounds read low 1.01 | locus YER110C, active compounds read low 0.976 | locus YER111C, strain swi4, active compounds read low 1.01 | locus YER155C, strain BEM2 (second series), active compounds read low 1.01 | locus YER155C, strain BEM2, active compounds read low 0.995 | locus YER167W, strain BCK2, active compounds read low 0.99 | locus YFR010W, strain ubp6, active compounds read low 1.02 | locus YGL078C, strain dbp3, active compounds read low 0.983 | locus YGL086W, strain mad1, active compounds read low 0.998 | locus YGL167C, strain pmr1, active compounds read low 1.01 | locus YGL173C, strain kem1, active compounds read low 1.01 | locus YGL227W, strain vid30, active compounds read low 1 | locus YGL240W, strain doc1, active compounds read low 0.992 | locus YGL248W, strain PDE1, active compounds read low 1.01 | locus YGL253W, strain hxk2, active compounds read low 1.01 | locus YGR135W, strain pre9, active compounds read low 0.967 | locus YGR229C, strain SMI1, active compounds read low 0.996 | locus YGR252W, strain gcn5, active compounds read low 1 | locus YHR013C, strain ard1, active compounds read low 1.01 | locus YHR027C, strain rpn1, active compounds read low 0.992 | locus YHR030C, strain SLT2, active compounds read low 0.995 and 1.02 | locus YHR079C, strain IRE1 (second series), active compounds read low 0.981 | locus YHR079C, strain IRE1, active compounds read low 1.04 | locus YHR094C, strain hxt1, active compounds read low 0.989 | locus YHR129C, strain ARP1, active compounds read low 0.988 | locus YHR142W, strain chs7, active compounds read low 1.01 | locus YHR200W, strain rpn10, active compounds read low 0.96 | locus YIL066C, strain RNR3, active compounds read low 1 | locus YIL073C, strain SPO22, active compounds read low 0.86 | locus YIL125W, strain kgd1, active compounds read low 0.987 | locus YIR030C, strain dcg1, active compounds read low 0.975 | locus YJL092W, strain hpr5, active compounds read low 1 | locus YJL095W, strain BCK1 (second series), active compounds read low 1 | locus YJL095W, strain BCK1, active compounds read low 1.03 and 1.04 | locus YJL115W, strain asf1, active compounds read low 1.01 | locus YJL129C, strain trk1, active compounds read low 1 | locus YJL134W, strain LCB3, active compounds read low 0.994 | locus YJL154C, strain vps35, active compounds read low 1.01 | locus YJL164C, strain tpk1, active compounds read low 1.01 | locus YJL166W, strain qcr8, active compounds read low 1.01 | locus YJL168C, strain set2, active compounds read low 0.99 | locus YJL187C, strain SWE1 (second series), active compounds read low 1.03 | locus YJR043C, strain POL32, active compounds read low 1.02 | locus YJR066W, strain TOR1, active compounds read low 0.955
